Only some compounds are listed: those with a hit (about 11% of all), similar ones and a draw of the others.
HP1b chromo inh – HP1-beta chromodomain-methylated histone interaction inhibition | P83916 | AlphaScreen HP1-beta / biotin-H3K9me3 peptide binding | Potency, µM (top dose mostly 114 µM), for inactives: at the highest dose activity change, negative = inhibition, hits mostly inhibitors | 0.56% of 390,000 active | AID 540317; further: nearly all actives have a fitted effect of over 70% in size
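Compound inhibition of the preformed complex between 50 nM HP1-beta and 50 nM biotinylated H3K9me3 peptide was read by AlphaScreen. Buffer was PBS pH 7.4 with 0.01% Tween-20. Incubations ran 30 min at room temperature, with 10 ug/mL donor/acceptor beads.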
VDR inh – blocks the human vitamin D receptor; 0.93% of 400,000 active; Potency, µM, for the others: max response, negative = inhibition, actives largely listed as inhibitors; P11473; VDR-SRC2-3 peptide fluorescence polarization, 2 h; AID 504847; further: on the % scale 0 is the no-effect control and ±100 the full control effect
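VDR–SRC2-3 interaction, FP format. Cmpds 23 nl via pintool, brief spin, 2 h ambient incubation.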
BAZ2B inh – blocks human BAZ2B | Q9UIF8 | AlphaScreen BAZ2B-H3K14Ac peptide displacement | Potency, µM (top dose mostly 114 µM), for the others: at the highest dose activity change, negative = inhibition, actives largely listed as inhibitors | 4.4% of 360,000 active; further: on the % scale 0 is the no-effect control and ±100 the full control effect; nearly all actives have a fitted effect of over 60% in size
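In this displacement format the biotinylated H3(5-23) peptide acetylated at Lys14 serves as ligand at 50 nM, with BAZ2B at 50 nM in PBS pH 7.4 containing 0.01% Tween-20. Donor and acceptor beads are 10 ug/mL final.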
PLK1 PBD block – inhibitors of human PLK1 polo-box domain binding; Plk1 PBD binding of FITC phosphopeptide, fluorescence polarization; Potency, µM, for the others: max response, negative = inhibition, most hits filed as inhibitors; 2.8% of 360,000 active; further: series mostly up to about 57 µM; on the % scale 0 is the no-effect control and ±100 the full control effect; nearly all actives have a fitted effect of over 65% in size
JMJD2A Tudor inh – blocks the human JMJD2A Tudor domain; AID 504339; 4.4% of 390,000 active; Potency, µM (top dose mostly 114 µM), for the others: top-dose activity change, negative = inhibition, usual class: inhibitors; AlphaScreen JMJD2A-Tudor / H3K4me3 peptide binding; further: on the % scale 0 is the no-effect control and ±100 the full control effect; nearly all actives have a fitted effect of over 50% in size
G9a inh – inhibitors of human histone lysine methyltransferase G9a; Q96KQ7; G9a H3K9 monomethylation, AlphaScreen, 2 h; Potency, µM (titrated, usually from 102 µM), without a hit: top-dose activity, negative = inhibition, usual class: inhibitors; 8.8% of 350,000 active; AID 504332; further: on the % scale 0 is the no-effect control and ±100 the full control effect; nearly all actives have a fitted effect of over 75% in size
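Chemiluminescent proximity detection of H3K9 monomethylation, read after 10 min bead incubation in the dark. Reaction: 20 nM G9a, 500 nM biotin-H3K9 peptide, 20 uM SAM cofactor, 2 h, room temperature, following 15 min enzyme-compound preincubation.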
An asterisk follows results filed as active; [ ] = dose if it differs, or a comment. The call rests on the fitted dose curve; in most records, active means well fitted curve in the direction sought with a large enough effect; inconclusive means small, poorly fitted or top-dose-only effect, or another doubt; inactive means no such curve, though single readings can be large; an effect the other way counts as inactive or inconclusive. Potency means the concentration at half of the fitted maximal effect.

For Cc1cc(C)cc(NC(=O)CSc2ccc(-c3cccs3)nn2)c1 the results were HP1b chromo inh 40%, VDR inh 8%, BAZ2B inh -27%, PLK1 PBD block inconclusive, JMJD2A Tudor inh -17% and G9a inh 22µM*.
O=C(CN1CCCC1)N/N=C/c1c(O)ccc2ccccc12 was read as HP1b chromo inh 50%, VDR inh -17%, BAZ2B inh 28µM*, PLK1 PBD block 5%, JMJD2A Tudor inh 79µM* and G9a inh 8%.
CC1=CC(C)(C)N2C(=O)C3(NCCc4c3[nH]c3ccccc43)c3cc(C)cc1c32 (stereo unspecified) was read as HP1b chromo inh -2%, VDR inh 4%, BAZ2B inh 56µM*, PLK1 PBD block -15%, JMJD2A Tudor inh -16%[11.4 µM] and G9a inh inconclusive.
Screening O=C(Nc1sc2c(c1C(=O)O)CCCC2)c1cccc(Cl)c1 returned HP1b chromo inh -7%, VDR inh -15%, BAZ2B inh -12%, PLK1 PBD block inconclusive, JMJD2A Tudor inh -25% and G9a inh -16%.
CCCNC(=O)c1ccc2c(c1)ncn2-c1ccccc1OC was read as HP1b chromo inh -7%, VDR inh -2%, BAZ2B inh 9%, PLK1 PBD block inconclusive, JMJD2A Tudor inh 1%[11.4 µM] and G9a inh -2%[59 µM].
For CCOC(=O)c1ccc(S(=O)(=O)n2c(CN3CCCCC3)nc3ccccc32)cc1 the results were HP1b chromo inh 37%, VDR inh -1%, BAZ2B inh -32%, PLK1 PBD block -3%, JMJD2A Tudor inh -14% and G9a inh 50µM*.
O=[N+]([O-])c1ccc(-c2nc(-c3ccc(F)cc3)c(-c3ccncc3)[nH]2)cc1 was read as VDR inh -29% and G9a inh 35µM*.
For NNC(=O)C1CC(O)CN1S(=O)(=O)c1ccc2ccccc2c1 (stereo unspecified) the results were HP1b chromo inh 41%, VDR inh -23%, BAZ2B inh 3%, PLK1 PBD block 1%, JMJD2A Tudor inh -4% and G9a inh -8%[12.7 µM].
`Cc1nn2c(=O)cc(COC(=O)COc3ccc(F)cc3)nc2s1` gave HP1b chromo inh 20%, VDR inh 6%, BAZ2B inh -11%, JMJD2A Tudor inh -5% and G9a inh 10%[59 µM].
For Cc1ccc(S(=O)(=O)N(C)C[C@@H]2OCc3cn(nn3)CCCC(=O)N([C@@H](C)CO)C[C@H]2C)cc1 the results were PLK1 PBD block -1%.
Cc1ccc(/C=C/C(=O)Nc2ccc3nc(N4CCC(C)CC4)cc(C)c3c2)cc1 was read as HP1b chromo inh 38%, VDR inh -7%, BAZ2B inh 0%, JMJD2A Tudor inh -30% and G9a inh 5%[59 µM].
Screening CCOC(=O)N1CCN(CC(O)COc2cc(C)cc(C)c2)CC1 (stereo unspecified) returned HP1b chromo inh 36%, VDR inh 11%, BAZ2B inh 7%, PLK1 PBD block -3%, JMJD2A Tudor inh 4% and G9a inh -2%[2.33 µM].
Screening S=c1[nH]ccn1-c1ccccc1Cl returned HP1b chromo inh 32%, VDR inh -6%, BAZ2B inh -13%, PLK1 PBD block -7%, JMJD2A Tudor inh 22µM* and G9a inh 16µM*.
For COc1ccc(C(=O)CCN2CCN(c3ccc(OC)cc3)CC2)cc1 the results were HP1b chromo inh 9%, VDR inh inconclusive, BAZ2B inh inconclusive, PLK1 PBD block -24%, JMJD2A Tudor inh -31% and G9a inh 40µM*.
Nc1nc(SCc2ccccc2)ns1 was read as HP1b chromo inh inconclusive, VDR inh -10%, BAZ2B inh 5%, PLK1 PBD block inconclusive, JMJD2A Tudor inh 79µM* and G9a inh 4µM*.
`O=S(=O)(NCCN1CCOCC1)c1cccs1` gave HP1b chromo inh 35%, VDR inh -11%, BAZ2B inh -1%, PLK1 PBD block 2%, JMJD2A Tudor inh -10% and G9a inh 40µM*.
For O=[N+]([O-])c1cc(C(F)(F)F)cc([N+](=O)[O-])c1N1CCCNCC1 the results were HP1b chromo inh -1%, VDR inh 1%, BAZ2B inh -22%, PLK1 PBD block 0%, JMJD2A Tudor inh inconclusive and G9a inh inconclusive.
`Cc1ccc(C)c(N2CCN(S(=O)(=O)c3c(C(=O)N4CCCCC4)c(C)n(C)c3C)CC2)c1` gave HP1b chromo inh 10%, VDR inh -11%, BAZ2B inh inconclusive, PLK1 PBD block -19%, JMJD2A Tudor inh inconclusive and G9a inh 79µM*.
`CCn1c2ccccc2c2cc(CN3CCN(S(=O)(=O)CC)CC3)ccc21` gave BAZ2B inh 20µM* and G9a inh 11µM*.
`CC(C)Oc1ccc(C(=O)N2CC(=O)Nc3ccc(F)cc3C2c2ccc(F)cc2)cc1` (stereo unspecified) gave HP1b chromo inh 1%, VDR inh 0%, BAZ2B inh -19%, JMJD2A Tudor inh -32% and G9a inh -9%[59 µM].
Cc1cccc(N2CCN(C(=O)c3c(C)oc4nc(C)nc(N5CCCC5)c34)CC2C)c1 (stereo unspecified) was read as HP1b chromo inh 14%, VDR inh 4%, BAZ2B inh -8%[57.1 µM], JMJD2A Tudor inh -27% and G9a inh inconclusive.
Screening COc1ccc(/C=C/C(=O)c2ccc(O)cc2O)cc1OC returned VDR inh inconclusive and G9a inh -27%[2.33 µM].
For COC(=O)[C@]12CCCCC=C1N(Cc1ccc3c(c1)OCO3)C(=O)[C@H](CC(=O)NCC1CCCCC1)C2 the results were PLK1 PBD block 1%.
O=C1/C(=C/c2ccc(F)cc2)SC(=S)N1N1CCOCC1 was read as HP1b chromo inh -21%, VDR inh 4%, BAZ2B inh -28%, PLK1 PBD block -8%, JMJD2A Tudor inh -23% and G9a inh 35%[12.7 µM].
For Cc1oc(-c2ccc(Cl)cc2)nc1Cn1c(=O)cc(-c2ccccc2)c2c(C)nn(C)c21 the results were HP1b chromo inh 67%, VDR inh 0%, BAZ2B inh -19%, JMJD2A Tudor inh -21% and G9a inh -1%[59 µM].
Screening Cc1ccc2[nH]c(=O)c(CN(CCO)Cc3nnnn3Cc3ccco3)cc2c1 returned HP1b chromo inh 24%[57 µM], VDR inh -14% and JMJD2A Tudor inh -8%[57.1 µM].

Bioassay records from PubChem BioAssay.
